An excerpt weighted towards active compounds, which were near 6% of everything screened.
D3 antag: D3 dopamine receptor (human) antagonism; P35462; D3R cells, DiscoveRx beta-arrestin luminescence, antagonist mode; hits give low values; max response, negative = inhibition, %; actives 2.5% (n = 360,000); AID 652054; in the data active = max response below about -50%; inconclusive = no clear call, values can overlap the other calls; also: % is scaled to controls: 0 for no effect and ±100 for the full control effect
Target sequence (P35462 whole entry, looked up): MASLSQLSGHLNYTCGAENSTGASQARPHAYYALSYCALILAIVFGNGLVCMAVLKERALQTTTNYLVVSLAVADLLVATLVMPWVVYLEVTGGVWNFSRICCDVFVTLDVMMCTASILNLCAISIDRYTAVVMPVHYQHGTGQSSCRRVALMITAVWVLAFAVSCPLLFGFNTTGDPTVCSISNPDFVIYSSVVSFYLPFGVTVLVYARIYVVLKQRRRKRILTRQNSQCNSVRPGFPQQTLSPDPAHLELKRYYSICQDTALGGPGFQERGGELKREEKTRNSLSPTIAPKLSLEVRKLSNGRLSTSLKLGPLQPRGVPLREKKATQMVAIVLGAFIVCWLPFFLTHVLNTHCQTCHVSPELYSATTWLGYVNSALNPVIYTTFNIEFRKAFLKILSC
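Cells plated overnight at 1500 cells/well, then exposed to library compounds with dopamine controls for 90 minutes at 37 degrees C. DiscoveRx reagent added for 30–60 minutes at room temperature; luminescence read, quantitative HTS format.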
D3 ag: D3 dopamine receptor (human) agonism; actives 0.58% (n = 410,000); D3R DiscoveRx beta-arrestin cells, luminescence, 90 min; max activation, %; P35462; in the data active = max activation above about 30%; also: 0% is about no effect
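Agonist-mode cell screen: cells plated at 1500/well and incubated overnight at 37 °C, then exposed to library compounds for 90 min at 37 °C. Detection reagent was added for 30–60 min at room temperature, and luminescence was read.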
D1 potentiator: potentiators of human D1 dopamine receptor | HEK293 TREx D1 cells, calcium flux, dopamine EC20 potentiation | potentiation, % at 10 µM | actives 0.036% (n = 360,000); in the data active = potentiation above about 30%; also: 0% is about no effect
D1 agonist: human D1 receptor agonism; HEK293 T-REx D1 cells, calcium flux, agonist mode; activation, % at 2 µM; actives 1% (n = 360,000); in the data active = activation above about 30%; also: 0% is about no effect
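Agonism was scored from calcium flux recorded over 180 s (1 read/s) after pintool compound addition, following a 10-cycle baseline. Cells were inducible force-coupled HEK293 TREx D1, plated overnight at 30 C and loaded with no-wash calcium dye.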
D1 antag: blocks dopamine activation of the human D1 receptor. HEK293 TREx D1 cells, calcium flux, dopamine EC80; hits give low values. actives 3.2% (n = 360,000). activity change, negative = inhibition, % at 10 µM. P21728; in the data active = activity change below about -30%; also: % is scaled to controls: 0 for no effect and ±100 for the full control effect
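HEK293 T-REx cells expressing inducible, force-coupled D1 receptor; no-wash Ca dye, 30–90 min RT. Cmpd → 180 s read at 1 Hz → EC80 DA → 180 s read.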
Active calls of the source: *; ? = inconclusive; nt = no result given; ! = a repeat was not active.

SMILES	D3 antag	D3 ag	D1 potentiator	D1 agonist	D1 antag
C[C@H](CO)N1C[C@H](C)[C@@H](CN(C)C(=O)c2ccc(F)cc2)Oc2cc(Br)ccc2S1(=O)=O	-95*	-4	nt	nt	nt
O=[N+]([O-])c1cnc(Sc2ccncn2)c([N+](=O)[O-])c1	0	-10	nt	nt	nt
Cc1cc(=O)oc2cc(OCC(O)CN3CCN(c4ccccc4)CC3)ccc12 (configuration not stated)	0	37*	-3	1	-14
CC1=C(C#N)C(c2ccc3ncccc3c2)C(C#N)=C(C)N1	-61*	18	-4	4	9
Cc1ccc(CNC(=O)C2CCC(=O)N2CCc2ccccc2)cc1 (configuration not stated)	-57*	17	1	2	4
O=C1CCN(CCc2ccccc2)CCN1[C@H](COc1ccccc1)c1ccccc1	-3	-32	-3	8	-2
O=C(NCc1nnc(SCc2ccc(F)cc2)n1-c1ccccc1)C12CC3CC(CC(C3)C1)C2	-51*	0	-3	2	23
Cc1[nH]c2c(Cl)cccc2c(=O)c1CN1CCCCCC1	-90*	-15	0	4	-6
CCOc1ccc(CCNC(=O)c2nc(-c3cccc(F)c3)n3c2CCCCC3)cc1OCC	nt	1	1	0	-12
Cc1ccc(NC(=S)NCCSc2ccc(Cl)cc2)cc1	-13	-6	-10	22	-37*
COc1cc(-c2nc(C(=O)NCC3CCCO3)cc3c2[nH]c2ccccc23)cc(OC)c1OC (configuration not stated)	88	33*	-1	1	3
O=C(Nc1ccccc1)N(Cc1cccs1)c1ccc(F)cc1	nt	-14	1	3	4
Cc1ccc(NC(=O)CCC(=O)NNC(=O)NC23CC4CC(CC(C4)C2)C3)cc1C	18	13	-3	50*	-11
COc1cc(C=O)c(Br)cc1OC1CCCC1	29	-3	-3	1	-16
Cc1cccc(NC(=O)CSc2nc(C)c(Cc3ccccc3)c(=O)[nH]2)c1C	nt	7	-6	1	-31*!
COc1ccc(-n2nc(C(=O)Nc3ccc(C)cn3)c3c4ccccc4n(C)c3c2=O)cc1	nt	7	3	-2	6
CN(c1ccccc1)S(=O)(=O)c1ccc(C(=O)NCC(c2ccco2)N2CCCCC2)cc1 (configuration not stated)	?	-16	-9	2	6
Cc1nc2c(C(=O)N(C)Cc3ccccc3)c[nH]n2c(=O)c1Cc1ccc(Cl)cc1	nt	-18	-1	26	-21
COc1ccc(CNC(=O)c2nc(Cn3nc(C)c(Br)c3C)no2)cc1OC	nt	3	-2	0	-2
Cc1nn(C)cc1/C=N/NC(=S)Nc1ccc(Cl)cc1Cl	-17	4	-6	2	-23
CCN(CC)CC(C)(C)C(=O)/C=C/c1ccc(/C=C/C(=O)C(C)(C)CN(CC)CC)cc1	-64*	-14	nt	nt	nt
CSc1ccc(CNC(=O)C2CCCN(S(=O)(=O)N(C)c3ccc(F)cc3)C2)cc1 (configuration not stated)	nt	6	-6	14	19
O=S(=O)(c1ccc(OCC(O)CN2CCCC2)cc1)N1CCOCC1 (configuration not stated)	3	3	-1	2	0
Cc1ccc(NC(=O)CSc2nc(-c3ccccc3Cl)nc3cc(=O)[nH]n23)c(C)c1	nt	-17	1	6	-21
O=C(COC(=O)C12CC3CC(CC(Cl)(C3)C1)C2)NCc1ccco1	nt	nt	5	-1	3
SMILES	D3 antag	D3 ag	D1 potentiator	D1 agonist	D1 antag
CCc1nn(C(C)C(=O)NCCN2CCCCCC2)c(=O)c2cc3occc3n12 (configuration not stated)	-14	-18	-4	3	37
CCO[C@H](Cc1ccc(OCCc2ccc(OS(C)(=O)=O)cc2)cc1)C(=O)O	nt	-21	nt	nt	nt
CC(CN1CCCCC1)OC(=O)c1ccc(Cl)cc1 (configuration not stated)	-56*	-18	6	3	9
Cc1noc(Cn2c(=O)c3cc4c(cc3n(CC(=O)Nc3ccccc3F)c2=O)OCO4)n1	nt	3	0	0	-2
COc1ccc(NC(=O)CN2CCN(c3ccccc3C)CC2)cc1	-26	-14	0	4	3
CSc1ccc(OC2(C)CCN(Cc3ccc(OC(F)(F)F)cc3)C2)cc1 (configuration not stated)	-25	-7	nt	nt	nt
CC(C)c1nc2ccc(C(=O)Nc3ccccc3F)cc2o1	nt	-12	0	1	-1
O=C1c2ccccc2S(=O)(=O)N1Cc1cc(=O)n2ccsc2n1	-76*	-5	-6	5	-15
Cn1c(=O)oc2cc(S(=O)(=O)N3CCc4ccccc43)ccc21	20	-1	-6	38*	5
CCOC(=O)c1[nH]c(C)c(C(=O)OCC(=O)NCc2ccc(OC)cc2)c1C	11	-2	1	1	-25
Cc1oc(-c2ccccc2Cl)nc1CSc1nc2c(c(=O)[nH]1)CCC2	184	57*	1	-3	-15
Cc1ccc(Cl)cc1NC(=S)N(CCCN1CCOCC1)Cc1ccco1	-9	-7	-12	3	-52*
O=C(/C=C/c1cn(CC(O)CN2CCCCCC2)c2ccccc12)c1ccc(Br)cc1 (configuration not stated)	nt	-15	-5	45*	-3
Cc1ccccc1C(=O)N1CCN(c2ccc(NC(=O)c3ccc([N+](=O)[O-])o3)cc2)CC1	-72*	-9	-4	7	3
COc1ccccc1-c1nnc(C2CCN(S(=O)(=O)c3cccc([N+](=O)[O-])c3)CC2)o1	-12	-4	0	5	-8
O=C1NC(Cc2ccccc2)c2nc3cc(F)ccc3c(=O)n2-c2cc(Cl)ccc21 (configuration not stated)	nt	nt	5	6	24
Cc1cc(Cl)ccc1NC(=O)CCC(=O)N/N=C/c1cc([N+](=O)[O-])ccc1O	-56*	-7	13	1	-9
CCOc1nc(NCCc2ccc(OC)c(OC)c2)nc(NC(C)(C)CO)n1	-62*	2	nt	nt	nt
CCOC(=O)C1CCCN(c2nc3ccccc3nc2C(C#N)C(=O)OCCOC)C1 (configuration not stated)	1	-4	2	3	3
CCn1c(C(=O)NCc2ccccc2OC)cc2sccc21	nt	-7	0	3	-6
CCOC(=O)c1cccc(NS(=O)(=O)c2ccc3[nH]c4c(c3c2)CCCC4)c1	nt	1	-2	2	9
CCOC(=O)c1cc(-c2ccccc2)n(-c2cccc(C(=O)Nc3ccc(OC)cc3)c2)c1C	nt	-1	-7	7	-8
Cc1ccc(N=c2ssnc2Cl)cc1	-27	15	-5	1	2
CCOC(=O)c1c(C)[nH]c(C(=O)OCC(=O)Nc2ccccc2)c1C	1	-1	-12	26	-73*
Cc1ccc(C)c(NC(=O)CN2C(=O)c3cccc4cccc2c34)c1	nt	0	8	0	0
COc1ccc(C2CC3(CC(C)(C)NC(=S)N3)Oc3cc(O)cc(C)c32)cc1 (configuration not stated)	-10	-18	-2	1	0
COc1ccc(Br)cc1/C(C)=N/NC1=NCCN1	-52*	-20	-2	14	nt
COc1ccc(S(=O)(=O)N2CCOCC2)cc1NC(=O)c1ccc2c(c1)OCO2	-11	53*	-7	2	1
CCN(C(=O)Cn1cc(S(=O)(=O)Cc2ccccc2Cl)c2ccccc21)c1ccccc1	nt	4	-1	4	11
